# Source: PubChem BioAssay (NCATS)
# Inconclusive results are not listed. Values without a mark were called inactive. Active and inactive are the calls of the source. Calls come from the whole dose curve; as a rule, active = well fitted inhibition curve with a large enough effect; inconclusive = small, poorly fitted or top-dose-only effect; inactive = no such curve, though single readings can be large or run the other way. *1 amine or outer side, *2 acyl side, *3 side chain or, on linkers, in order; H or OH if unused. Where a SMILES comes first, the peptide text is derived from it. Bridges are numbered along the chain shown (N, C = ends). X6 = O=C(CCC[*:2])[*:1]
# System: Zika virus NS2B-NS3 protease (linked construct)
# Assay: Primary screen NINDS Rhodamine qHTS for Zika virus inhibitors (AID 1347160); note: nearly all actives have a fitted effect of over 55% in size
# Conditions: purified NS2B-NS3 protease, Rhodamine110 substrate fluorescence; series mostly up to 57.1 µM; activity change, negative = inhibition: at the top concentration
# How it was run: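 Purified NS2B-NS3 protease with the NS2B hydrophilic domain joined by a flexible linker (25 nM) in 10 mM Tris-HCl pH 8.0, 0.01% Tween 20, preincubated 15 min at RT with compound; Rhodamine110 peptide substrate 1.5 µM; fluorescence change over 15 min; 4-parameter Hill fit.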
# % is set by controls: 0 for no effect and ±100 for the full control effect; potency is the fitted concentration of half-maximal effect.
SMILES,outcome,"activity change, negative = inhibition",Potency
CCOc1nc2cccc(C(=O)O)c2n1Cc1ccc(-c2ccccc2-c2noc(=O)[nH]2)cc1,inactive,–,–
CC[C@H]1OC(=O)[C@H](C)[C@@H](O[C@H]2C[C@@](C)(OC)[C@@H](O)[C@H](C)O2)[C@H](C)[C@@H](O[C@@H]2O[C@H](C)C[C@H](N(C)C)[C@H]2O)[C@@](C)(O)C[C@@H](C)[C@@H]2N[C@@H](COCCOC)OC([C@H]2C)[C@]1(C)O,–,22.3%,–
COc1cc([C@H]2OC[C@@H]3[C@@H](c4ccc(O[C@@H]5O[C@H](CO)[C@@H](O)[C@H](O)[C@H]5O)c(OC)c4)OC[C@]23O)ccc1O,–,16.9% [at 33.1 µM],–
Cc1cccc(-c2[nH]c(CNc3ccccc3F)nc2-c2ccc3ncnn3c2)n1,–,9.69%,–
COc1c(C(CC(C)C)OC(C)=O)ccc(Oc2c(O)cc(C)cc2/C=C/C(C)=O)c1C(=O)O (stereo not given),–,–,11.2 µM (active)
C[C@@H]1O[C@@H](O[C@H]2[C@H](O)[C@@H](O)[C@H](OC[C@H]3O[C@@H](OC(=O)[C@]45CCC(C)(C)C[C@H]4C4=CCC6[C@@]7(C)C[C@H](O)[C@H](O[C@@H]8O[C@H](CO)[C@@H](O)[C@H](O)[C@H]8O)[C@@](C)(C(=O)O)C7CC[C@@]6(C)[C@]4(C)CC5)[C@H](O[C@@H]4O[C@H](CO)[C@@H](O)[C@H](O)[C@H]4O)[C@@H](O)[C@@H]3O)O[C@@H]2CO)[C@H](O)[C@H](O)[C@H]1O (stereo not given in full),–,-5.11% [at 10.7 µM],–
O=C(C1CC1)N1CC[C@@H](Cc2n[nH]c(=O)n2-c2ccc(-c3ccc4occc4c3)cc2)C1,–,10.2% [at 15.1 µM],–
C=CC1C(O[C@@H]2O[C@H](CO)[C@@H](O)[C@H](O)[C@H]2O)OC=C(C(=O)OC)C1Cc1nccc2c1[nH]c1ccccc12 (stereo not given in full),–,18.9% [at 33.1 µM],–
CC1OC(OC2C(C)OC(OC3C(OC(=O)/C=C/c4ccc(O)cc4)C(CO)OC(OC4(COC(=O)/C=C/c5ccc(O)cc5)OC(CO)C(O)C4O)C3OC3OCC(O)(CO)C3O)C(O)C2O)C(O)C(O)C1O (stereo not given),inactive [at 15.1 µM],–,–
CC1OC(O[C@H]2[C@@H](O)C[C@@]3(C)C([C@H](O)C[C@]4(C)C3CC=C3C5CC(C)(C)CC[C@]5(C(=O)OC5OC(CO)C(O)C(O)C5OC5OCC(OC6OCC(OC7OCC(O)C(O)C7O)C(O)C6O)C(OC6OCC(O)(CO)C6O)C5O)CC[C@]34C)[C@]2(C)CO)C(O)C(O)C1O (stereo not given in full),–,-1.39% [at 10.7 µM],–
N#Cc1ccnc(N2C(=O)CC[C@H]2C(=O)N(c2cncc(F)c2)[C@H](C(=O)NC2CC(F)(F)C2)c2ccccc2Cl)c1,–,-23.6%,–
CC(C)NC[C@H](O)COc1ccc(CCOCC2CC2)cc1,–,30.3%,–
Cc1nnc(C(C)C)n1C1CC2CCC(C1)N2CCC(NC(=O)C1CCC(F)(F)CC1)c1ccccc1 (stereo not given),inactive,–,–
O=C(O[C@H]1[C@@H]2C=CO[C@@H](O[C@@H]3O[C@H](CO)[C@@H](O)[C@H](O)[C@H]3O)[C@@H]2[C@@]2(CO)O[C@@H]12)c1ccc(O)cc1,–,-12.7% [at 33.1 µM],–
COCCCNCC1COc2ccccc2O1 (stereo not given),–,24.6%,–
COc1cc(C(C)=O)ccc1O[C@@H]1O[C@H](CO[C@@H]2O[C@@H](C)[C@H](O)[C@@H](O)[C@H]2O)[C@@H](O)[C@H](O)[C@H]1O,–,2.77% [at 33.1 µM],–
O=C(NCc1ccc(OC(F)(F)F)cc1)C1c2ccccc2C(=O)N1C1CCOCC1 (stereo not given),–,9.8%,–
CNC(=O)c1ccc(Nc2ncc(C(F)(F)F)c(NCc3nccnc3N(C)S(C)(=O)=O)n2)cc1,–,14.2%,–
O=C(CCCCc1ccc2ccccc2c1)C(F)(F)F,–,-24.7% [at 112 µM],–
COc1cc2c(Nc3ccc(Cl)c(Cl)c3F)ncnc2cc1OCC1C[C@@H]2CN(C)C[C@@H]2C1 (stereo not given in full),–,230%,–

SMILES,outcome,"activity change, negative = inhibition",Potency
C[C@@H]1C(=O)O[C@H]2CC34[C@H]5C[C@@H](C(C)(C)C)C36[C@@H](OC(=O)[C@@H]6O)OC4(C(=O)O5)[C@]21O (stereo not given in full),inactive,–,–
C/C=C(\C)C(=O)O[C@@H](C)[C@H]1CC[C@]2(O)C3CCC4C[C@@H](OC5CC(OC)C(OC6CC(OC)C(OC7CC(OC)C(OC8OC(C)C(OC9OC(CO)C(O)C(O)C9O)C(OC)C8O)C(C)O7)C(C)O6)C(C)O5)CC[C@]4(C)C3[C@H](O)[C@@H](O)[C@]12C (stereo not given in full),–,6.1% [at 10.7 µM],–
COC(=O)C1=CO[C@@H](O[C@@H]2O[C@H](CO)[C@@H](O)[C@H](O)[C@H]2O)[C@@H]2[C@@H](C(=O)OC)[C@@H](O)C(O)[C@H]12 (stereo not given in full),–,43.1% [at 33.1 µM],–
O=c1ccn([C@@H]2O[C@H](CO)[C@@H](O)[C@H]2O)c(=O)[nH]1,inactive,–,–
O=C(c1ccc(C#Cc2cccc(F)c2)cn1)N1CC2CC2C1 (stereo not given),–,16%,–
O=C1C[C@@H](c2ccc(O)cc2)Oc2cc(O)ccc21,–,10.5%,–
CC1=CC(=O)OC(C)(CC(C)(O)C(=O)O)C1 (stereo not given),–,52.8%,–
CC1[C@@H](O)[C@@H](O)C2[C@]3(C)C(C[C@H]4OC(=O)[C@H](O)[C@]1(O)[C@@]24C)C(C)(O)C[C@H](O)[C@H]3O (stereo not given in full),–,25.6% [at 33.1 µM],–
C=C[C@H]1[C@H](O[C@@H]2O[C@H](CO[C@@H]3OC[C@](O)(CO)[C@H]3O)[C@@H](O)[C@H](O)[C@H]2O)OC=C2C(=O)OCC[C@H]21,–,9.58% [at 33.1 µM],–
COC1=Cc2c(nc3n(c2=O)C(C)C(=O)NC3(O)C(C)C)OC=C1 (stereo not given),–,12.6% [at 33.1 µM],–
CN[C@@H]1[C@@H](O)[C@@H](O[C@@H]2[C@@H](O)[C@H](O[C@H]3O[C@H](CN)[C@@H](O)[C@H](O)[C@H]3O)[C@@H](N)C[C@H]2NC(=O)[C@@H](O)CN)OC[C@]1(C)O,inactive,–,–
CC[C@H](C)[C@@H]1NC(=O)[C@H](Cc2ccc(OC)cc2)NC(=O)CCCSC[C@@H](C(=O)N2CCC[C@H]2C(=O)N[C@@H](CC(C)C)C(=O)NCC(N)=O)NC(=O)[C@H](CC(N)=O)NC(=O)[C@H](CCC(N)=O)NC1=O (Y(Me)IQNCPLG-NH2; linker N-5 via X6),–,-15% [at 33.1 µM],–
CC1(C)NC2N(C1=O)c1ccccc1C2(O)CC(C(=O)O)n1cnc2ccccc2c1=O (stereo not given),–,21.1% [at 33.1 µM],–
CC1(CO)CC2C(O)C(=O)C3(CO)CC3(C)C2C1 (stereo not given),–,-0.333%,–
NC(Cc1c[nH]c2ccccc12)C(=O)NC(CCC(=O)O)C(=O)O (stereo not given),–,-5.49%,–
CC1C(=O)CC2C3C(O)CC(C(=O)O)C12CC3(C)C (stereo not given),–,19.7%,–
C[C@@H]1O[C@@H](O[C@@H]2[C@@H](O)[C@@H](O)[C@H](O[C@@H]3[C@@H](O)[C@@H](O[C@]4(CO)O[C@H](CO)[C@@H](O)[C@@H]4OC(=O)/C=C/c4ccc(O)cc4)O[C@H](CO)[C@H]3OC(=O)/C=C/c3ccc(O)cc3)O[C@H]2C)[C@H](O)[C@H](O)[C@H]1O,–,32.4% [at 15.1 µM],–
CC(C)=CC/C=C(/C)[C@H]1CC[C@]2(C)[C@@H]1[C@H](O)CC1[C@@]3(C)CC[C@H](O)C(C)(C)[C@@H]3[C@@H](O[C@@H]3O[C@H](CO)[C@@H](O)[C@H](O)[C@H]3O[C@@H]3O[C@@H](C)[C@H](O)[C@@H](O)[C@H]3O)C[C@]12C (stereo not given in full),–,-7.19% [at 15.1 µM],–
CC1=CC(=O)CC(C)(C)C1(O)CCC(C)O (stereo not given),–,16.5%,–
CC1CCC(=O)CC(O)C(O)CC(=O)O1 (stereo not given),–,-11.7%,–
